Records with an inconclusive call do not appear. Calls of active or inactive are those of the source. Calls come from the whole dose curve; as a rule, active = well fitted inhibition curve with a large enough effect; inconclusive = small, poorly fitted or top-dose-only effect; inactive = flat fitted curve, though single readings scatter.
Assays:
Assay in all cases: qHTS profiling for inhibitors of Plasmodium falciparum proliferation (AID 504749); note: nearly all actives have a fitted effect of over 60% in size
Settings in all cases: P. falciparum in erythrocytes, SYBR Green DNA, 72 h
CP315 = test system: CP315
Summary of the method: (§1)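 In a 72 h erythrocytic culture (37 C, humidified, 5% CO2) at 2.5% hematocrit and 0.3% starting parasitemia, compounds were tested; SYBR Green I in detergent lysis buffer stained parasite DNA overnight.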

CP325 = test system: CP325
Summary of the method: as §1

CP329 = test system: CP329
Summary of the method: as §1

CP335 = test system: CP335
Summary of the method: as §1

DFO2036 = test system: DFO2036
Summary of the method: as §1

DIV14 = test system: DIV14
Summary of the method: as §1

DIV17 = test system: DIV17
Summary of the method: as §1

DIV30 = test system: DIV30
Summary of the method: as §1

Dd2 = test system: Dd2
Summary of the method: as §1

ECU = test system: ECU
Summary of the method: as §1

GB4 = test system: GB4
Summary of the method: as §1

HB3 = test system: HB3
Summary of the method: as §1

ICS = test system: ICS
Summary of the method: as §1

JCK = test system: JCK
Summary of the method: as §1

N140 = test system: N140
Summary of the method: as §1

P93_24 = test system: P93_24
Summary of the method: as §1

P94_40 = test system: P94_40
Summary of the method: as §1

PAD = test system: PAD
Summary of the method: as §1

PC15 = test system: PC15
Summary of the method: as §1

PC26 = test system: PC26
Summary of the method: as §1

Measured: Potency
Potency is the fitted concentration of half-maximal effect.

CC(=O)O[C@H]1C(=O)[C@@]2(C)[C@H]([C@H](OC(=O)c3ccccc3)[C@]3(O)C[C@H](OC(=O)[C@H](O)[C@@H](NC(=O)c4ccccc4)c4ccccc4)C(C)=C1C3(C)C)[C@]1(OC(C)=O)CO[C@@H]1C[C@@H]2O
active: CP315 478 nM | CP325 536 nM | CP329 601 nM | CP335 269 nM | DFO2036 282 nM | DIV14 953 nM | DIV17 953 nM | DIV30 601 nM | Dd2 126 nM | ECU 891 nM | GB4 338 nM | HB3 1000 nM | ICS 398 nM | JCK 11200 nM | N140 631 nM | P93_24 631 nM | P94_40 355 nM | PAD 708 nM | PC15 1410 nM | PC26 536 nM

CC[C@]1(O)CC2CN(CCc3c([nH]c4ccccc34)[C@@](C(=O)OC)(c3cc4c(cc3OC)N(C)[C@H]3[C@@](O)(C(=O)OC)[C@H](OC(C)=O)[C@]5(CC)C=CCN6CC[C@]43[C@@H]65)C2)C1 (some centres undefined)
active: CP315 1690 nM | CP325 3380 nM | CP329 2390 nM | CP335 675 nM | DFO2036 3550 nM | DIV14 6750 nM | DIV17 6750 nM | DIV30 1900 nM | Dd2 178 nM | ECU 2240 nM | GB4 1900 nM | HB3 398 nM | ICS 708 nM | N140 2820 nM | P93_24 1260 nM | P94_40 1000 nM | PAD 4470 nM | PC15 5010 nM | PC26 1690 nM

Source: PubChem BioAssay (NCATS)
